PGC1a acetyl inh: modulators of PGC1a acetylation; inhibition, % at 15.6 µM; U2OS PGC1a acetylation, AlphaScreen anti-acetyl-lysine; with virally co-expressed GCN5 acetyltransferase; AID 651687; 350,000 tested, 0.17% active;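 active = every replicate shows inhibition of at least 40%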;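 note: 0% = neutral control wells and 100% = positive control wells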
Env fusion inh: blocks HIV Env-driven cell-cell fusion; HeLa-JRFL Env/CEM21 cell fusion, luciferase; inhibition, % at 12.3 µM; 360,000 tested, 1.1% active;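 active = mean replicate inhibition score of at least 50 and every replicate individually at or above 50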;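 note: 0% = plate neutral controls and 100% = maraviroc near 300 nM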
GSIS activator: GLuc luminescence reporter in INS-1E cells, primary screen for activators of glucose-dependent secretion of insulin; activation, % at 16.6 µM; AID 743287; INS-1E GLuc reporter insulin secretion, 2-3 h; 370,000 tested, 0.61% active;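 active = lowest replicate activation of at least 40%, so every replicate reaches that level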;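 note: 0% = median of neutral control wells and 100% = median of IBMX positive control wells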
CFTR F508del cor: correctors of CFTR F508del function in bronchial epithelial cells. CFBE cells, YFP halide quenching; stimulated with forskolin plus potentiator P3; % fluorescence drop versus neutral controls. activity (quench increase), % at 7.58 µM. 350,000 tested, 0.36% active. AID 720511;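 active = mean added fluorescence quench of at least 8% versus neutral control, with both replicates also reaching 8%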;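 note: cells transiently co-express mutant CFTR-F508del with the halide-sensitive YFP; corrector assay measuring rescue of mutant channel to the surface after 24 h compound exposure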
PAX8 inh HTS: inhibitors of PAX8 transcriptional activity in RMG-I cells. RMG-I TPO-luciferase reporter, SteadyGlo, 24 h. inhibition, % at 12.6 µM. 360,000 tested, 1.2% active;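 active = mean replicate inhibition at least 60% with every replicate also reaching 60%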;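 note: luciferase light reporting Pax8 driven TPO promoter activity; plate controls were median of neutral control wells for no effect and mitoxantrone controls for full effect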
EWS-Fli block: blocks EWS/Fli oncoprotein-driven transcription; A673 NR0B1-luciferase reporter, viability-normalised; inhibition, % at 12.6 µM; 350,000 tested, 0.67% active; AID 651661;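 active = mean inhibition of at least 50% after viability correction, with every replicate also passing that limit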;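 note: firefly luciferase signal divided by Alamar Blue viability fluorescence both relative to DMSO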
Numbers without * were called inactive; i = inactive; ? = inconclusive; . = not tested or not shown; [ ] = dose if it differs, or a comment. This is a sample that favours compounds with a hit; in the whole collection about 2.7% have one here.

SMILES	PGC1a acetyl inh	Env fusion inh	GSIS activator	CFTR F508del cor	PAX8 inh HTS	EWS-Fli block
COc1ccc(C2C(C(=O)Nc3cccc(OC)c3)c3ccccc3C(=O)N2C)cc1 (configuration not stated)	-5	-6	-13	-3	12	5
CCOc1ccccc1CNC(=O)C1CCN(c2nnc(C)c3c(C)n(-c4ccc(C)cc4)nc23)CC1	36	12	3	1	79*	59*
C=C1CCN([C@H](C(=O)OCc2ccc(C)cc2)C(C)C)S(=O)(=O)c2ccccc21	.	80*	-13	-1	5	12
Cc1noc(C)c1NC(=O)N(C)C[C@@H]1Oc2ccc(NS(=O)(=O)c3cn(C)cn3)cc2CC(=O)N([C@H](C)CO)C[C@@H]1C	11	-26[16.7 µM]	19	-2	7	0
CO[C@H]1CN(C)C(=O)c2cc(NC(=O)c3ccc(F)cc3)ccc2OC[C@H](C)NC[C@@H]1C	2	10[16.7 µM]	5	-1	-9	-4
CCC(=O)N1[C@H](CO)[C@@H](c2ccc(C3=CCCCC3)cc2)[C@@H]1CN(C)C(C)=O	4	.	-9	-3	-15	-10
O=C(Nc1ccc(F)cc1)N[C@H]1CC[C@H](CCNS(=O)(=O)c2cccc(Cl)c2)O[C@H]1CO	8	18[16.7 µM]	-11	2	16	4
CC(C)c1cn(CC[C@H]2CC[C@@H](NC(=O)C3CCCCC3)[C@H](CO)O2)nn1	12	10[16.7 µM]	-6	1	.	9
COc1cc(/C=N/N=C(N)N)ccc1OCc1ccc(Cl)cc1	.	-27	-20	-1	-17	44
O=C(Oc1ccc(/C=N/NC(=O)c2ccccn2)cc1)c1cccc(Br)c1	.	-106	44*	-1	-98	.
CN(c1ccc(Cl)cc1)c1cc(=O)n(C)c2ccccc12	-16	.	.	.	.	.
CCCNC(=O)N1CC2(CN(Cc3ccc(OC)cc3)C2)c2c(n(C)c3cc(OC)ccc23)[C@@H]1CO	-35	.	-2	3	.	-1
COc1cccc(S(=O)(=O)N2CC[C@@H]3[C@@H](CO)Nc4ccc(C#Cc5cccnc5)cc4[C@@H]32)c1	0	.	-28	7	.	19
COc1ccccc1CCNC(=O)CSc1nc(-c2ccco2)cc(C(F)(F)F)n1	9	59*	-11	-2	16	-1
C[C@H](CO)N1C[C@H](C)[C@H](CN(C)S(=O)(=O)c2ccccc2)Oc2ccc(NC(=O)CCCCCC(=O)Nc3ccccc3N)cc2CC1=O	-7	57*[16.7 µM]	0	0	20	41
Nc1c(C(=O)Nc2ccc3c(c2)OCCO3)nnn1Cc1cccc(F)c1	.	-81	1	1	-117	-91
C[C@@H]1CN([C@H](C)CO)C(=O)c2cc(NC(=O)Nc3ccc(C(F)(F)F)cc3)ccc2O[C@@H](C)CCCCO[C@H]1CN(C)S(=O)(=O)c1cccs1	9	20[16.7 µM]	5	4	71*	4
CN(C)C(=O)[C@H]1[C@H](CO)[C@H]2Cn3c(ccc(C4=CCCC4)c3=O)[C@@H]1N2CC1CC1	.	.	4	-2	.	1
CN(C)C(=O)COc1ccc2ccc(=O)oc2c1	.	-63	.	.	-8	.
O=c1nc2ccccc2c(NS(=O)(=O)c2ccccc2)n1-c1ccccc1	43	-39	.	.	-7	.
COc1ccc(S(=O)(=O)N[C@@H]2CC[C@H](CCNC(=O)c3ccccc3F)O[C@@H]2CO)cc1	-3	28[16.7 µM]	13	0	0	2
CCOC(=O)Cc1csc(/N=C/c2c(O)n(-c3ccc(C)c(C)c3)c(=O)c3ccccc23)n1	.	38	42*	.	4	.
O=C(C[C@@H]1C=C[C@@H](NC(=O)c2ccncc2)[C@@H](CO)O1)Nc1ccc(-c2ccccc2)cc1	.	.	5	-2	.	.
CC1CN(S(=O)(=O)c2ccc(C(=O)Nc3nc(-c4cc5ccccc5o4)cs3)cc2)CC(C)O1 (configuration not stated)	.	38	-6	8	14	16
COC(=O)c1ccc(NCc2cc(O)ccc2O)cc1O	.	-8	-9	0	35	57*
SMILES	PGC1a acetyl inh	Env fusion inh	GSIS activator	CFTR F508del cor	PAX8 inh HTS	EWS-Fli block
CCN1C(=O)CCN(C2CCCC2)c2nc(Nc3ccc(C(=O)NC4CCN(C)CC4)cc3OC)ncc21	.	-58	-1	0	-106	62*
Cc1ccc(S(=O)(=O)N(C)C[C@@H]2OCCCC[C@@H](C)Oc3ccc(NC(=O)NC4CCCCC4)cc3C(=O)N([C@H](C)CO)C[C@H]2C)cc1	-11	11[16.7 µM]	-24	-2	34	14
CC(C)(C)C1=Nn2c(nnc2C2CCCCC2)SC1	8	-2	81*	.	.	.
O=C(Nc1cc(S(=O)(=O)N2CCCCC2)ccc1Cl)c1ccccc1NS(=O)(=O)c1ccc(F)cc1	.	71*	-23	.	93*	24
CC(=O)N(C1CC(C)C(C#N)(C#N)C1(C#N)C#N)N(C)C (configuration not stated)	-24	-23	167*	-9	75*	36
COc1ccccc1N(C)S(=O)(=O)c1ccc(Cl)c(C(=O)NCC2(N(C)C)CCCCC2)c1	-8	95*	-17	0	-9	-1
CCN(CC)c1ccc(C2Nc3cccc4cccc(c34)N2)cc1	-4	-3	-5	5	-17	-32
O=[N+]([O-])c1ccc(CSCc2ccc([N+](=O)[O-])cc2)cc1	.	-9	19	5	-23	6
CC(C)C[C@H]1CN([C@@H](Cc2ccc(O)cc2)CN2CCC[C@H]2CN2C(=O)C(=O)NC[C@@H]2Cc2ccc(O)cc2)C(=O)C(=O)N1CCc1ccccc1	.	60*	44*	-1	3	9
O=C(C[C@H]1C[C@H]2c3cc(NC(=O)NC4CCCC4)ccc3O[C@H]2[C@@H](CO)O1)NCc1cccc(F)c1	.	.	4	.	.	.
CC1(C(=O)NS(=O)(=O)c2ccc(Cl)s2)CCN1C(=O)C1(c2ccccc2)CCCC1 (configuration not stated)	16	-24	111*	-1	-8	-6
CO[C@H]1CN(C)C(=O)c2ccc(NC(=O)Nc3cccc(F)c3)cc2OC[C@H](C)NC[C@H]1C	-8	75*[16.7 µM]	18	-1	11	-11
O=C(COC(=O)COc1ccccc1F)NCCc1ccc(F)cc1	1	-6	16	9.1*	-2	3
COc1cccc(-c2ccc([C@@H]3[C@@H](CO)N4C(=O)CN(C(=O)NC(C)C)C[C@H]34)cc2)c1	6	.	5	-2	-15	0
CC(=O)N(C)C[C@H]1Oc2ncc(-c3ccccc3F)cc2C(=O)N([C@H](C)CO)C[C@@H]1C	9	-1[16.7 µM]	6	0	.	-3
CSc1ccc(Cl)c(C(=O)Nc2ccc(Cl)cn2)c1	7	-38	12	?	4	43
